Where “and” joins values, the source holds several entries; their conditions need not be identical. Identical values can stand only once. Results filed as inconclusive are left out. Calls of active or inactive are those of the source. Unless noted, calls follow the shape of the dose curve; as a rule, active = well fitted curve in the direction sought with a large enough effect; inconclusive = small, poorly fitted or top-dose-only effect, or another doubt; inactive = no such curve, though single readings can be large; an effect the other way counts as inactive or inconclusive.
Experiments:
[1] = Cell Viability - MRC5 (AID 434; calls by dose curve;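 also: potency is read from the fitted curve at half-maximal effect; cells exposed to compound for 40 hours at 37 °C; potency reflects cytotoxicity seen as loss of intracellular ATP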); details: MRC5 lung fibroblast viability, qHTS
Method in brief: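 qHTS cytotoxicity in human lung fibroblast MRC5 cells; 40 hr treatment, 37 °C; cellular ATP by luciferase luminescence; DMSO = 0%, 100 uM tamoxifen = 100% inhibition; Hill-fit AC50.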

[2] = molecular target: Mitogen-activated protein kinase 10 (Mus musculus) (UniProt Q61831); assay: JNK3 AlphaScreen Assay (AID 530; active = well fitted curve in either direction with a large enough effect, not every such curve was filed as active;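 also: kinase came from lysate of stimulated human HepG2 cells; signal reports phosphorylation of biotinylated GST-cJun 1-79 at Ser73 with 10 µM ATP; % is scaled to controls: 0 for no effect and ±100 for the full control effect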); details: JNK3 lysate, c-Jun phosphorylation; series mostly up to 57.1 µM
Method in brief: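 Compound titrations were preincubated 15 minutes at room temperature with substrate, antibody and pre-activated JNK3-containing HepG2 lysate. Reactions were started with 10 uM ATP and stopped with EDTA-containing bead buffer for AlphaScreen detection.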

[3] = Cell Viability - Renal Proximal Tubule (AID 545); details: renal proximal tubule cells viability; series mostly up to 91.7 µM;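 also: cells exposed to compound for 40 hours; nearly all actives have a fitted effect of over 40% in size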
Method in brief: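 Cytotoxicity is scored as a concentration-dependent drop in cellular ATP in primary rat renal proximal tubule cells exposed for 40 hr. AC50 derives from Hill modelling.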

[4] = Cellular Toxicity (caspase-3) HepG2 (AID 654); details: HepG2 caspase-3 activation, luminescence, 0% = DMSO only, 100% = tamoxifen; series mostly up to 92.2 µM;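 also: cells exposed to compound for 16 hours before reading; 0% = DMSO alone and 100% = caspase signal from 100 µM tamoxifen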
Method in brief: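 HepG2 cells (1500/well) were treated 16 h at 37 °C in complete medium, then caspase 3/7 activity was read by Caspase-Glo luminescence. Data were normalized to DMSO and 100 uM tamoxifen; AC50 came from Hill-equation fits of qHTS concentration-response.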

[5] = Cellular Toxicity (caspase-3) SHSY5Y (AID 657); details: SH-SY5Y caspase-3 activation, DMSO zero, 10 µM staurosporine = 100%; series mostly up to 91.7 µM
Method in brief: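 Cells plated and incubated 5 h at 37 °C, dosed over a concentration range, incubated 16 h, then given Caspase-Glo 3/7 reagent for 1 h at room temperature before luminescence reading. Staurosporine (10 uM) defined full stimulation.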

[6] = Cellular Toxicity (caspase-3) H-4-II-E (AID 663); details: H-4-II-E rat hepatoma; Potency: caspase-3 activation; series mostly up to 92.2 µM;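 also: cells exposed to compound for 16 hr before readout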
Method in brief: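 Apoptosis induction is scored as increased luminescence from caspase 3/7 substrate cleavage in rat hepatoma H-4-II-E cells exposed to compound for 16 hr. Activity is scaled between DMSO and 100 uM tamoxifen.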

[7] = Cellular Toxicity (caspase-3) N2a (AID 665); details: N2a cells, luminescence, normalized: DMSO 0%, 10 µM staurosporine 100%; series mostly up to 92.2 µM;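 also: compound exposure lasted 16 h at 37 °C before readout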
Method in brief: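 Mouse N2a neuroblastoma cells, 1500 per well, treated 16 h at 37 °C in complete medium; caspase-3/7 activity by Caspase-Glo luminescence after 1 h. Normalized to DMSO and 10 uM staurosporine; AC50 from Hill fits.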

[8] = Cellular Toxicity (caspase-3) Renal Proximal Tubule (AID 667); details: renal proximal tubule cells; series mostly up to 91.7 µM;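 also: cells exposed to compound for 16 hours at 37 °C before detection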
Method in brief: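 In qHTS format, rat primary proximal tubule cells seeded at 1000 per well are exposed to compounds for 16 hours at 37 °C. An increase in Caspase-Glo 3/7 luminescence indicates caspase activation.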

[9] = MultiTox-Fluor Cytotoxicity Assay - LYMP1-003 - Dead Cells (AID 961); details: LYMP1-003 lymphoblastoid cells, dead-cell protease fluorescence; series mostly up to 92.2 µM;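 also: 0% = DMSO and 100% = tetraoctylammonium bromide; nearly all actives have a fitted effect of over 70% in size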
Method in brief: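 Acute toxicity is scored as increased dead-cell protease activity in human lymphoblastoid LYMP1-003 cells after 16 h compound exposure in complete culture medium. Activity is normalized to DMSO basal and 15 uM tetraoctylammonium bromide as full response.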

[10] = Cell Viability - LYMP1-003 - Assay at 24 hr (AID 963); details: LYMP1-003 lymphoblastoid cell viability; series mostly up to 92.2 µM;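 also: plate controls were DMSO only for no effect and tetraoctylammonium bromide positive control for full effect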
Method in brief: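 Human lymphoblastoid LYMP1-003 cells, 2500/well, treated 24 h at 37 C in complete medium. Viability read as intracellular ATP by CellTiter-Glo luminescence after 30 min at room temperature; AC50 from Hill-equation fits of qHTS concentration-response.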

[11] = Cell Viability - LYMP2-009 (AID 968); details: LYMP2-009 lymphoblastoid cell viability; series mostly up to 92.2 µM;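 also: 0% = DMSO alone and the full-kill end = tetraoctylammonium bromide at 92 µM; nearly all actives have a fitted effect of over 55% in size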
[12] = Cell Viability - LYMP2-021 (AID 974); details: LYMP2-021 lymphoblastoid cells viability; series mostly up to 92.2 µM;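 also: compound exposure lasts 24 hours at 37 °C; % is scaled to controls: 0 for no effect and ±100 for the full control effect; nearly all actives have a fitted effect of over 55% in size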
Method in brief: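 Human lymphoblastoid LYMP2-021 cells, 2500/well in complete medium, treated 24 hours at 37 C. Intracellular ATP by CellTiter-Glo luminescence (30 min, RT); AC50 from Hill fits of concentration-response.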

[13] = Cell Viability - LYMP2-006 (AID 978); details: LYMP2-006 lymphoblastoid cell viability, qHTS; series mostly up to 92.2 µM; also: % is scaled to controls: 0 for no effect and ±100 for the full control effect; nearly all actives have a fitted effect of over 60% in size
Method in brief: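 Concentration-dependent loss of intracellular ATP in a human lymphoblastoid line after 24 hr treatment at 37 C was measured by CellTiter-Glo luminescence, with AC50 values obtained from standard Hill-equation modelling.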

[14] = Cell Viability - LYMP2-008 (AID 980); details: LYMP2-008 lymphoblastoid cell viability, qHTS; series mostly up to 92.2 µM; also: % is scaled to controls: 0 for no effect and ±100 for the full control effect; nearly all actives have a fitted effect of over 60% in size
Method in brief: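 LYMP2-008 lymphoblastoid cells (2500/well) plated 5 h, then treated 24 h at 37 C in complete medium. Viability read as intracellular ATP by CellTiter-Glo luminescence after 30 min at room temperature; AC50 from Hill fits.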

[15] = Cell Viability - LYMP2-018 (AID 985); details: LYMP2-018 lymphoblastoid cells, viability (qHTS); series mostly up to 92.2 µM;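 also: compound exposure lasted 24 hr at 37 °C; plate controls were DMSO only for no effect and tetraoctylammonium bromide at 92 µM for full effect; nearly all actives have a fitted effect of over 50% in size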
Method in brief: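 Human lymphoblastoid LYMP2-018 cells, 2500/well, settled 5 hr at 37 C then exposed to compound 24 hr at 37 C; intracellular ATP measured by CellTiter-Glo luminescence. AC50 from Hill-equation concentration-response fits.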

[16] = Cell Viability - LYMP1-002 - Assay at 24 hr (AID 993); details: LYMP1-002 lymphoblastoid cells viability; series mostly up to 92.2 µM; also: % is scaled to controls: 0 for no effect and ±100 for the full control effect
Method in brief: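 Human lymphoblastoid LYMP1-002 cells (2500/well) treated 24 h at 37 °C; viability as intracellular ATP by CellTiter-Glo luminescence. Tetraoctylammonium bromide as positive control; AC50 from Hill-equation fits of qHTS concentration-response.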

[17] = qHTS assay for environmental chemicals that activate the Aryl hydrocarbon Receptor (AhR) signaling pathway (AID 651777); details: 1A2-DRE human hepatoma cells, luciferase, 24 h; activation: active compounds read high; also: % of control where 0% means no effect; nearly all actives have a fitted effect of over 15% in size
Method in brief: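 Human hepatoma 1A2-DRE cells, stably carrying a dioxin response element and CYP1A2 promoter driving luciferase, were exposed to compounds for 24 hr at 37 C and 5% CO2. Luciferase signal was then read after 30 min One-Glo at room temperature.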

[18] = qHTS assay for small molecule activators of the human pregnane X receptor (PXR) signaling pathway (AID 720659; call rule not given here; also: 0% is about no effect); details: DPX-2 HepG2 CYP3A4-luciferase, 24 h; series mostly up to 92.3 µM
[19] = Cell Viability - LYMP2-001 (AID 921); details: LYMP2-001 lymphoblastoid cell viability; series mostly up to 92.2 µM;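 also: 0% = DMSO only and full inhibition = tetraoctylammonium bromide control wells; nearly all actives have a fitted effect of over 70% in size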
Method in brief: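 qHTS, 1536-well; lymphoblastoid cells, 24 hr compound, 37 C; ATP by CellTiter-Glo, 30 min RT; luminescence; Hill-fit AC50.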

[20] = Cell Viability - LYMP1-003 - Assay at 40 hr (AID 964); details: LYMP1-003 lymphoblastoid viability; series mostly up to 92.2 µM; also: % is scaled to controls: 0 for no effect and ±100 for the full control effect; nearly all actives have a fitted effect of over 60% in size
Method in brief: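 LYMP1-003 human lymphoblastoid cells, 2500/well, preincubated 5 h at 37 C, then treated with compound for 40 h at 37 C. Intracellular ATP read by CellTiter-Glo luminescence after 30 min at room temperature; AC50 from Hill-equation fits.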

O=C(O)CBr
inactive: Potency [1] > 92 µM | Potency [2] | outcome [3] | outcome [4] | outcome [5] | Potency [6] | outcome [7] | outcome [8] | Potency [9] | outcome [10] | Potency [11] | Potency [12] | Potency [13] | Potency [14] | Potency [15] | Potency [16] | activation [17] -0.817% | outcome [18]

N#CCc1ccccc1
inactive: Potency [1] > 92 µM | Potency [2] | outcome [3] | outcome [4] | outcome [5] | outcome [7] | outcome [8] | Potency [19] | Potency [9] | outcome [10] | Potency [20] | Potency [11] | Potency [12] | Potency [13] | Potency [14] | Potency [15] | Potency [16] | activation [17] -0.841% | outcome [18]

Clc1cccc(Cl)c1Cl
inactive: Potency [1] > 92 µM | outcome [3] | outcome [4] | outcome [5] | Potency [6] | outcome [7] | outcome [8] | Potency [19] | Potency [9] | outcome [10] | Potency [20] | Potency [11] | Potency [12] | Potency [13] | Potency [14] | Potency [16] | activation [17] -1.51% and 0.659% | outcome [18]

ClC(Cl)(Cl)C(Cl)(Cl)Cl
inactive: Potency [2] | outcome [3] | outcome [4] | outcome [7] | Potency [9] | outcome [10] | Potency [20] | Potency [11] | Potency [12] | Potency [13] | Potency [14] | Potency [15] | activation [17] 0.18% | outcome [18]

CCCBr
inactive: Potency [1] > 92 µM | Potency [2] | outcome [3] | outcome [4] | outcome [5] | Potency [6] | outcome [7] | outcome [8] | Potency [19] | outcome [10] | Potency [20] | Potency [11] | Potency [13] | Potency [15] | Potency [16] | activation [17] 0.665% | outcome [18]

CCC(Cl)[N+](=O)[O-] (configuration not stated)
inactive: Potency [2] | Potency [6] | outcome [7] | outcome [8] | Potency [19] | Potency [9] | outcome [10] | Potency [11] | Potency [12] | Potency [13] | Potency [14] | Potency [16] | activation [17] -0.0264% | outcome [18]

CC(C)(OOC(C)(C)c1ccccc1)c1ccccc1
inactive: Potency [1] > 92 µM | outcome [4] | Potency [6] | outcome [8] | Potency [19] | Potency [9] | outcome [10] | Potency [20] | Potency [11] | Potency [13] | Potency [14] | Potency [15] | Potency [16] | activation [17] -0.821% and 0.322%

CN(C)C(=O)Cl
inactive: Potency [2] | outcome [3] | outcome [4] | outcome [5] | Potency [6] | outcome [7] | outcome [8] | Potency [19] | Potency [9] | outcome [10] | Potency [20] | Potency [11] | Potency [12] | Potency [13] | Potency [14] | Potency [16] | activation [17] -0.443% | outcome [18]
